Test results as given in PubChem BioAssay (Tox21).
Records with an inconclusive call do not appear. Active and inactive are the calls of the source. Calls follow the shape of the dose curve; as a rule, active = well fitted curve in the direction sought with a large enough effect in the repeat runs; inconclusive = weak or mixed curves; inactive = no such curve, though single readings can be large; an effect the other way counts as inactive or inconclusive.

Assays:
[1] = A CellTox Green Cytotoxicity Assay to monitor cytotoxicity in HEK293 cells - 40 hour (AID 1224871); also: nearly all actives have a fitted effect of over 45% in size
Summary of the method: (§1)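 Each value comes from one timepoint of a single continuous run in which HEK293 cells with CellTox Green were exposed to compound for up to 40 h at 37 C, dye fluorescence rising with cell death.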

[2] = qHTS RealTime-Glo MT Cell Viability Assay in HEK293 cells - 16 hour (AID 1224872); also: top concentration of the series differs between compounds; nearly all actives have a fitted effect of over 50% in size
Summary of the method: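 Quantitative high-throughput screen of the Tox21 10K library in HEK293: cells and RealTime-Glo reagents plated together, compound added at 5 h, luminescence monitored through 40 h at 37 C.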

[3] = qHTS RealTime-Glo MT Cell Viability Assay in HepG2 cells - 8 hour (AID 1224873); also: nearly all actives have a fitted effect of over 55% in size
Summary of the method: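 HepG2 cells (600/well) mixed with RealTime-Glo MT reagent, settled 5 h at 37 C/5% CO2 before compound addition. Nonlytic NanoLuc luminescence from viable-cell prosubstrate reduction read repeatedly during 40 h treatment at 37 C.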

[4] = qHTS RealTime-Glo MT Cell Viability Assay in HEK293 cells - 40 hour (AID 1224874); settings: RealTime-Glo luminescence; max response: stronger effect = lower value; also: nearly all actives have a fitted effect of over 50% in size
Summary of the method: (§2)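 qHTS format; HEK293 cells with NanoLuc/prosubstrate reagent, 37 C/5% CO2 for 5 h pre-dosing; compounds 23 nL in DMSO; luminescence at each time point reflects viable cells.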

[5] = A CellTox Green Cytotoxicity Assay to monitor cytotoxicity in HEK293 cells - 24 hour (AID 1224875); also: series mostly up to about 77 µM; nearly all actives have a fitted effect of over 45% in size
Summary of the method: as §1

[6] = A CellTox Green Cytotoxicity Assay to monitor cytotoxicity in HepG2 cells - 16 hour (AID 1224876); also: nearly all actives have a fitted effect of over 45% in size
Summary of the method: (§3)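 Continuous culture of HepG2 cells with a membrane-impermeant DNA dye; rising fluorescence marks dead cells. Compound exposure lasted up to 40 h at 37 C, with reads every 8 h from 0 h.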

[7] = qHTS RealTime-Glo MT Cell Viability Assay in HepG2 cells - 32 hour (AID 1224877); also: nearly all actives have a fitted effect of over 55% in size
Summary of the method: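 Compound treatment began 5 h after plating HepG2 cells (600/well) with NanoLuc luciferase and prosubstrate. Plates stayed at 37 C for 40 h; luminescence was captured at six time points, 0 h through 40 h.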

[8] = A CellTox Green Cytotoxicity Assay to monitor cytotoxicity in HepG2 cells - 24 hour (AID 1224878); also: nearly all actives have a fitted effect of over 45% in size
Summary of the method: as §3

[9] = A CellTox Green Cytotoxicity Assay to monitor cytotoxicity in HepG2 cells - 40 hour (AID 1224879); also: nearly all actives have a fitted effect of over 40% in size
Summary of the method: as §3

[10] = qHTS RealTime-Glo MT Cell Viability Assay in HEK293 cells - 0 hour (AID 1224880)
Summary of the method: as §2
% is scaled to controls: 0 for no effect and ±100 for the full control effect.

O=S(=O)(O)C(F)(F)C(F)(F)C(F)(F)C(F)(F)C(F)(F)C(F)(F)F
inactive: Potency [1] | Potency [2] | Potency [3] | max response [4] 2.43% | Potency [5] | Potency [6] | Potency [7] | Potency [8] | Potency [9] | outcome [10]

CC(C)NCC(O)c1ccc(N)c(C#N)c1 (stereo not drawn)
inactive: Potency [1] | Potency [2] | Potency [3] | max response [4] 2.86% | Potency [5] | Potency [6] | Potency [7] | Potency [8] | Potency [9] | outcome [10]

O=C(Nc1ccccc1)c1ccccc1I
inactive: Potency [1] | Potency [2] | Potency [3] | max response [4] -14.8% | Potency [5] | Potency [6] | Potency [7] | Potency [8] | Potency [9] | outcome [10]

C[C@]12CC[C@H]3[C@@H](CC=C4C[C@@H](O)CC[C@@]43C)[C@@H]1CC[C@@H]2O
inactive: Potency [1] | Potency [2] | Potency [3] | max response [4] 8.6% | Potency [5] | Potency [6] | Potency [7] | Potency [8] | Potency [9] | outcome [10]

CC(C)CC#N
inactive: Potency [1] | Potency [2] | Potency [3] | max response [4] 8.82% | Potency [5] | Potency [6] | Potency [7] | Potency [8] | Potency [9] | outcome [10]

O=C1OC(=O)C2C1C1(Cl)C(Cl)=C(Cl)C2(Cl)C1(Cl)Cl (stereo not drawn)
inactive: Potency [1] | Potency [2] | Potency [3] | max response [4] -0.525% | Potency [5] | Potency [6] | Potency [7] | Potency [8] | Potency [9] | outcome [10]

Cc1cc(C)nc(Nc2ccccc2)n1
inactive: Potency [1] | Potency [2] | Potency [3] | max response [4] -2.72% | Potency [5] | Potency [6] | Potency [7] | Potency [8] | Potency [9] | outcome [10]

ClC(Cl)(Cl)C(Cl)(Cl)Cl
inactive: Potency [1] | Potency [2] | Potency [3] | max response [4] 2.47% | Potency [5] | Potency [6] | Potency [7] | Potency [8] | outcome [10]

C[N+](=O)[O-]
inactive: Potency [1] | Potency [2] | Potency [3] | max response [4] 18.3% | Potency [5] | Potency [6] | Potency [7] | Potency [8] | outcome [10]

C[C@]12CC[C@H]3[C@@H](CCC4=CC(=O)CC[C@@]43C)[C@@H]1CC[C@@H]2C(=O)O
inactive: Potency [1] | Potency [2] | Potency [3] | max response [4] 2.42% | Potency [5] | Potency [6] | Potency [7] | Potency [8] | outcome [10]

CC1=C(C(=O)O)N2C(=O)[C@@H](N)[C@H]2SC1
inactive: cytotoxicity increase [1] -14.9% [at 15.8 µM] | activity change, negative = cytotoxicity [2] 1.93% [at 15.8 µM] | viability change, negative = cytotoxic [3] 1.32% [at 15.8 µM] | max response [4] 1.69% | activity change [5] -5.37% [at 15.8 µM, stronger effect = higher value] | cytotoxicity increase [6] -9.17% [at 15.8 µM] | activity change, negative = cytotoxic [7] 1.22% [at 15.8 µM] | cytotoxicity [8] -8.35% [at 15.8 µM] | activity change, negative = cytotoxicity [10] 1.57% [at 15.8 µM]

CSc1ccc(C(=O)C(C)(C)N2CCOCC2)cc1
inactive: Potency [1] | Potency [2] | Potency [3] | max response [4] 0.297% | Potency [5] | Potency [6] | Potency [7] | Potency [8] | outcome [10]

O=NN1CCN(N=O)CC1
inactive: Potency [1] | Potency [2] | Potency [3] | max response [4] -6.3% | Potency [5] | Potency [6] | Potency [7] | Potency [8] | outcome [10]

CC(=O)CC(c1ccc(Cl)cc1)c1c(O)c2ccccc2oc1=O (stereo not drawn)
inactive: Potency [1] | Potency [2] | Potency [3] | max response [4] -9.42% | Potency [5] | Potency [6] | Potency [7] | Potency [8] | outcome [10]

N#CC(O)c1ccccc1 (stereo not drawn)
inactive: Potency [1] | Potency [2] | Potency [3] | max response [4] 19.9% | Potency [5] | Potency [6] | Potency [7] | Potency [8] | outcome [10]

O=[N+]([O-])c1cccc2cccnc12
inactive: Potency [1] | Potency [2] | Potency [3] | max response [4] -7.09% | Potency [5] | Potency [6] | Potency [7] | Potency [8] | outcome [10]

CCCSC(=O)N(CCC)CCC
inactive: Potency [1] | Potency [2] | Potency [3] | max response [4] 7.77% | Potency [5] | Potency [6] | Potency [7] | Potency [8] | outcome [10]

CCOP(=S)(OCC)SCSc1ccc(Cl)cc1
inactive: Potency [1] | Potency [2] | Potency [3] | max response [4] -2.07% | Potency [5] | Potency [6] | Potency [7] | Potency [8] | outcome [10]

Cc1coc2c1CCC(C)C2 (stereo not drawn)
inactive: Potency [1] | Potency [2] | Potency [3] | max response [4] 15.4% | Potency [5] | Potency [6] | Potency [7] | Potency [8] | Potency [9] | outcome [10]

N#Cc1ccncc1
inactive: Potency [1] | Potency [2] | Potency [3] | max response [4] 11.4% | Potency [5] | Potency [6] | Potency [7] | Potency [8] | Potency [9] | outcome [10]

O=CNC(N1CCN(C(NC=O)C(Cl)(Cl)Cl)CC1)C(Cl)(Cl)Cl (stereo not drawn)
inactive: Potency [1] | Potency [2] | Potency [3] | max response [4] -2.73% | Potency [5] | Potency [6] | Potency [7] | Potency [8] | Potency [9] | outcome [10]

CC(C)(C)NCC(O)c1cc(Cl)c(N)c(Cl)c1 (stereo not drawn)
inactive: Potency [1] | Potency [2] | Potency [3] | max response [4] 2.03% | Potency [5] | Potency [6] | Potency [7] | Potency [8] | Potency [9] | outcome [10]

CC1(C)CON(Cc2ccccc2Cl)C1=O
inactive: Potency [1] | Potency [2] | Potency [3] | max response [4] -0.432% | Potency [5] | Potency [6] | Potency [7] | Potency [8] | outcome [10]

CC(C)[N+](=O)[O-]
inactive: Potency [1] | Potency [2] | Potency [3] | max response [4] 0.0306% | Potency [5] | Potency [6] | Potency [7] | Potency [8] | Potency [9] | outcome [10]
